Results on 2 sequences are retold here after article PMC7862700, “An all-to-all approach to the identification of sequence-specific readers for epigenetic DNA modifications on cytosine”.

What all share (assay): DAPPL (digital affinity profiling via proximity ligation, sequencing); 10 mM Tris-HCl pH 7.5, 50 mM NaCl, 1 mM DTT, 4% glycerol, room temperature, 30 min; GST-TFs on glutathione beads, 16-mer random dsDNA library, 0.1% formaldehyde crosslink after washing; high values mean tight binding
Settings in all cases: protein: recombinant; tags: N-terminal GST; dsDNA, one strand shown

In one test the target is T1, ELK1 (Homo sapiens, UniProt P19419 1-428).
T1 sequence: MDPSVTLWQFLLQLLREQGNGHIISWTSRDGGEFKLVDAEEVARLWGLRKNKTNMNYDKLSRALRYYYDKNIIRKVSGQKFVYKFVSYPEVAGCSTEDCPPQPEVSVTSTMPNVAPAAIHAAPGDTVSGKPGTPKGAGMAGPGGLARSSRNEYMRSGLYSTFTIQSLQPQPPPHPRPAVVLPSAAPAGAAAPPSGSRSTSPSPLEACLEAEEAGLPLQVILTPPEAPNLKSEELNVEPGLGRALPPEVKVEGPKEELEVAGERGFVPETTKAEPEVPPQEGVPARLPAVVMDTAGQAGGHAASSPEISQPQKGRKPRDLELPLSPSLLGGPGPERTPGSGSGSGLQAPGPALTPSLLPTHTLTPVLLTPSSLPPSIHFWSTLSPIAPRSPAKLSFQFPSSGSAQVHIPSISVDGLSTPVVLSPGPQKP
The essentials:
(§1)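 Sequencing on an Illumina NextSeq500 followed washing, crosslinking with 0.1% formaldehyde, proximity ligation (BsaI/T4 ligase, 1 h, 37 °C) and PCR amplification of pools that had been incubated for 30 min at room temperature with 200 nmole of a random double-stranded 16-mer DNA library in Tris/NaCl/DTT/glycerol buffer. Each pool held DNA-barcoded human transcription factors, expressed in yeast as GST fusions and captured on glutathione beads, plus a tag-only sample. Binding signal is a hexamer's read frequency for a factor divided by its frequency in the tag-only sample.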

The next test deals with T2, GABPA (Homo sapiens, UniProt Q06546 1-454).
T2 sequence: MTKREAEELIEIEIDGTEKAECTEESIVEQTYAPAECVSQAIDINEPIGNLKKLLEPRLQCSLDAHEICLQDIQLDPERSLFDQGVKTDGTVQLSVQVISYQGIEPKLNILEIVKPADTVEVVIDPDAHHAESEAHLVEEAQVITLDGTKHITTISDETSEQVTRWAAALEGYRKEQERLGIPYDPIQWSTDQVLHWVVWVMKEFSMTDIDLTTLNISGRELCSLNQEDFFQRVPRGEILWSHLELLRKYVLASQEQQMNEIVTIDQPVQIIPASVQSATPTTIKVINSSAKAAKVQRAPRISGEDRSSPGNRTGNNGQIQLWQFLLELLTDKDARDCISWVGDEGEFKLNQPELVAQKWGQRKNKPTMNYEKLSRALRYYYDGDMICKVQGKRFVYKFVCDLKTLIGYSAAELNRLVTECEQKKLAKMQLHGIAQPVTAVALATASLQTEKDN
The essentials:
as §1

A further test concerns the target T3, ERG (Homo sapiens, UniProt P11308 1-479).
T3 sequence: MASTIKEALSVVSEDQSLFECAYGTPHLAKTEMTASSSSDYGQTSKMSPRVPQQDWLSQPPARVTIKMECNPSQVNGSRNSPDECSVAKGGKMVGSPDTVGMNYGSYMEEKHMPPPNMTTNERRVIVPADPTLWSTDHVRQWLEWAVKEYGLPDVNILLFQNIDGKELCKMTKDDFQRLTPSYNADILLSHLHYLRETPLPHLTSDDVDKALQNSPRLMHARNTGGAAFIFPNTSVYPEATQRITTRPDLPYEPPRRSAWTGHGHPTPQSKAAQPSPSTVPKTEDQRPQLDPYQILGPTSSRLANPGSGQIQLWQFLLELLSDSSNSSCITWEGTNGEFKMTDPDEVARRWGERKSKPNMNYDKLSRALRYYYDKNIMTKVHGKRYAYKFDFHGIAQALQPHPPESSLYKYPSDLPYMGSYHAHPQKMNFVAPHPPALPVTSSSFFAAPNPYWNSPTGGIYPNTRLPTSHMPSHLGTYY
The essentials: as §1

The target of the next test is ELF1 (Homo sapiens, UniProt P32519 1-619). The essentials: as §1
A further test addresses T4, SPIC (Homo sapiens, UniProt Q8N5J4 1-248).
T4 sequence: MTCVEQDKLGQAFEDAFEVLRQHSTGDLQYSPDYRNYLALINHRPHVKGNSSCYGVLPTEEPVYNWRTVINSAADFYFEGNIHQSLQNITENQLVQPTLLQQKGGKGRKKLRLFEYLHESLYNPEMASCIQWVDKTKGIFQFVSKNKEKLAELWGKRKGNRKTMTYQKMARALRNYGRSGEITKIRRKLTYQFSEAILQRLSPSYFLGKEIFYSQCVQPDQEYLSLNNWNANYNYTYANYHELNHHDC
The essentials: as §1

The next test concerns the target ELF4 (Homo sapiens, UniProt Q99607 1-663). The essentials:
as §1

In another test the target is T5, ELK4 (Homo sapiens, UniProt P28324-2 1-405).
T5 sequence: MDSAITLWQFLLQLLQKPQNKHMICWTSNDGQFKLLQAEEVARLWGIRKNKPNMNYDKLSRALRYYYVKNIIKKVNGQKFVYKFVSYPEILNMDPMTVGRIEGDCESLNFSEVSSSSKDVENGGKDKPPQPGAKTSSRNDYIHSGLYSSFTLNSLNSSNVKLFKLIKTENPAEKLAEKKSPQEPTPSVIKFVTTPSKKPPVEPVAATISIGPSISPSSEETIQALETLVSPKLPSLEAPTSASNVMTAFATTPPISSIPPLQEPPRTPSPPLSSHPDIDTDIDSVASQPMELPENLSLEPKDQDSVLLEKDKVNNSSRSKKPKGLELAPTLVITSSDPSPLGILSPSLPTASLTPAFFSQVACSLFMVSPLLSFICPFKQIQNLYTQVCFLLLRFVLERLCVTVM
An outline of the steps: as §1

In another test the target is T6, ETS2 (Homo sapiens, UniProt P15036 1-469).
T6 sequence: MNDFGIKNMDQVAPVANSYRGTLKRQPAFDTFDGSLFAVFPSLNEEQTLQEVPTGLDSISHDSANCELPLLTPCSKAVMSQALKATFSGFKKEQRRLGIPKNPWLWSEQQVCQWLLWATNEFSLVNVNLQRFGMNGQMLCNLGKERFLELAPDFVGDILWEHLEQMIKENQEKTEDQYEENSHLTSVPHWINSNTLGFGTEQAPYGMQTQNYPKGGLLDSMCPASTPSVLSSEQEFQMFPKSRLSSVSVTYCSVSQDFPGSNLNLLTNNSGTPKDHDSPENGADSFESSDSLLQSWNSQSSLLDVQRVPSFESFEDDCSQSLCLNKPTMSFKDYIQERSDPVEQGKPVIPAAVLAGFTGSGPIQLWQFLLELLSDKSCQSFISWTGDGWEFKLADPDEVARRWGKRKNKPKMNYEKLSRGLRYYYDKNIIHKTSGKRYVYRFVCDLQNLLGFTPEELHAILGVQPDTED
The essentials:
as §1

The target in a further test is T7, SPDEF (Homo sapiens, UniProt O95238 1-335).
T7 sequence: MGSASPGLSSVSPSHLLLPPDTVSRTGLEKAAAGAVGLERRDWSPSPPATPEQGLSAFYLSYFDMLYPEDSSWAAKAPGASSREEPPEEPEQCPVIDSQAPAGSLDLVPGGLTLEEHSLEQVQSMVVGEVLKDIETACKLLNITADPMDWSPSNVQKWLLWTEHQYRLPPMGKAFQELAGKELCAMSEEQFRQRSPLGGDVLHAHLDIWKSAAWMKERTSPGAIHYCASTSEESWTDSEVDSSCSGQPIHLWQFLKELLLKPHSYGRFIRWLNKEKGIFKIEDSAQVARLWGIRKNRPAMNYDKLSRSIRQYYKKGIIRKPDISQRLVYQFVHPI
An outline of the steps: as §1

Another test has as its target T8, ETV7 (Homo sapiens, UniProt Q9Y603 1-341).
T8 sequence: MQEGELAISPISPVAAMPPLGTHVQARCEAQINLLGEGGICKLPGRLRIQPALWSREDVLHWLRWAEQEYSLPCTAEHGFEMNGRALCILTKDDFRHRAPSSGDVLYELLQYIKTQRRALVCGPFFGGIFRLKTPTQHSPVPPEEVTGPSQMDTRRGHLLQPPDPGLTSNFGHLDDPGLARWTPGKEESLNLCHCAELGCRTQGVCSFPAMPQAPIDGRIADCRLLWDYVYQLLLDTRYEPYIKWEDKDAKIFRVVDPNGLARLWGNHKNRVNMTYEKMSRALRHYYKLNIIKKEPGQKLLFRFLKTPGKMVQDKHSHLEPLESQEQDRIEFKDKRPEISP
An outline of the steps: as §1

For the next test, the target named is T9, ETV3 (Homo sapiens, UniProt P41162-2 1-143).
T9 sequence: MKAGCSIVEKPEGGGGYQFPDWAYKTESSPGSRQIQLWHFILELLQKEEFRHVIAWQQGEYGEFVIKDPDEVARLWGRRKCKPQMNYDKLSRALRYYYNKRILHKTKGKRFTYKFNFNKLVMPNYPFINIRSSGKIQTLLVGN
The essentials: as §1

In another test the target is SPIB (Homo sapiens, UniProt Q01892 1-262). An outline of the steps:
as §1

The target of the next test is T10, ELK3 (Homo sapiens, UniProt P41970 1-407).
T10 sequence: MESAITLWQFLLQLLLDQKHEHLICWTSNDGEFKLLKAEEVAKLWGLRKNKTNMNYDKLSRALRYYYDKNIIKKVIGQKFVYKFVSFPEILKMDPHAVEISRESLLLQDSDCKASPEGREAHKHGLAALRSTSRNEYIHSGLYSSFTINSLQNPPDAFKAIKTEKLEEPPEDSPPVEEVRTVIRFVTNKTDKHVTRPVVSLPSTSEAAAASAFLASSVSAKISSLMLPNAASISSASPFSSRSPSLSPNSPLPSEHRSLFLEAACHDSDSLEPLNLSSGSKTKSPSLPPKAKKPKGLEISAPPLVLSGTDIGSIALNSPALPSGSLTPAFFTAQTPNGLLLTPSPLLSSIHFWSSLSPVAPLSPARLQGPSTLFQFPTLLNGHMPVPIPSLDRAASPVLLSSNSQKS
The essentials: as §1

Another test concerns the target ETV1 (Homo sapiens, UniProt P50549 1-477). The essentials: as §1
The target of the next test is T11, ERF (Homo sapiens, UniProt P50548 1-548).
T11 sequence: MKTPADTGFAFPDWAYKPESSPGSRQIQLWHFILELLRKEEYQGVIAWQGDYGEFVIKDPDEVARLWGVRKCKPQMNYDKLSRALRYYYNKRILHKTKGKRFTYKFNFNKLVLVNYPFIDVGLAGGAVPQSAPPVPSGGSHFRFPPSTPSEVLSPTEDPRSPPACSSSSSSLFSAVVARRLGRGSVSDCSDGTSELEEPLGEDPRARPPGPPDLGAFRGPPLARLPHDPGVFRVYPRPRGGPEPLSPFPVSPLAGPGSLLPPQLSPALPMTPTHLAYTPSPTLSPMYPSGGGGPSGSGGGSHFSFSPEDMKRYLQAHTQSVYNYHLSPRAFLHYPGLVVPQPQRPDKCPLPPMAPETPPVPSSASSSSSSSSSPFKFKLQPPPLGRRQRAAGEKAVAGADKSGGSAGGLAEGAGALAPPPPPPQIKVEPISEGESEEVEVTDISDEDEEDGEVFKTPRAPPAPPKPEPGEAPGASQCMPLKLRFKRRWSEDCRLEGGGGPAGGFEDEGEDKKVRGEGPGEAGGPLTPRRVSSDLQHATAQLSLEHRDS
An outline of the steps: as §1

Another test concerns the target T12, ETV3L (Homo sapiens, UniProt Q6ZN32 1-361).
T12 sequence: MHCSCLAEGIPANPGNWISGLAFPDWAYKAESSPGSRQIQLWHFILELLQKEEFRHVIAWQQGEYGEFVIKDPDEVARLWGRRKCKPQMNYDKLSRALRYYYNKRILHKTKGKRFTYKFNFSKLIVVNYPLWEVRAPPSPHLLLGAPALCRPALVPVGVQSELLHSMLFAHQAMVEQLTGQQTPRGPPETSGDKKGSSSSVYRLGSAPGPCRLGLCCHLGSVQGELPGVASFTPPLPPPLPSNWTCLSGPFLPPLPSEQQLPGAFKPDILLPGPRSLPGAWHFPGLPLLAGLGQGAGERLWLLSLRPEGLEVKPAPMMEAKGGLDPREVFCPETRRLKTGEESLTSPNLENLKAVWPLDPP
An outline of the steps:
as §1

A further test deals with ETV6 (Homo sapiens, UniProt P41212 1-452). An outline of the steps: as §1
ETV6, sequence (P41212 whole entry): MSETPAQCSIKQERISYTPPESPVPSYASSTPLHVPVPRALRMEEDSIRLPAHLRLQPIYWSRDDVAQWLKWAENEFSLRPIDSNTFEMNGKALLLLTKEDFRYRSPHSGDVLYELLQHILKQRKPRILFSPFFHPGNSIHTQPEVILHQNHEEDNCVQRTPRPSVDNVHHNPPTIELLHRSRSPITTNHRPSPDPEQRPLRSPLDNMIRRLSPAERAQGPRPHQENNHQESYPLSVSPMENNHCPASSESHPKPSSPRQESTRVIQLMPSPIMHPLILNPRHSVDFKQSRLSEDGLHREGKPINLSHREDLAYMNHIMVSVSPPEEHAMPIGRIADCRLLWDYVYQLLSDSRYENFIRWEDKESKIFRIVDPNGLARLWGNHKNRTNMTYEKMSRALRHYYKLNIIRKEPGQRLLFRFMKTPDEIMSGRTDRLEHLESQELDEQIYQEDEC

ELF1, sequence (P32519 whole entry): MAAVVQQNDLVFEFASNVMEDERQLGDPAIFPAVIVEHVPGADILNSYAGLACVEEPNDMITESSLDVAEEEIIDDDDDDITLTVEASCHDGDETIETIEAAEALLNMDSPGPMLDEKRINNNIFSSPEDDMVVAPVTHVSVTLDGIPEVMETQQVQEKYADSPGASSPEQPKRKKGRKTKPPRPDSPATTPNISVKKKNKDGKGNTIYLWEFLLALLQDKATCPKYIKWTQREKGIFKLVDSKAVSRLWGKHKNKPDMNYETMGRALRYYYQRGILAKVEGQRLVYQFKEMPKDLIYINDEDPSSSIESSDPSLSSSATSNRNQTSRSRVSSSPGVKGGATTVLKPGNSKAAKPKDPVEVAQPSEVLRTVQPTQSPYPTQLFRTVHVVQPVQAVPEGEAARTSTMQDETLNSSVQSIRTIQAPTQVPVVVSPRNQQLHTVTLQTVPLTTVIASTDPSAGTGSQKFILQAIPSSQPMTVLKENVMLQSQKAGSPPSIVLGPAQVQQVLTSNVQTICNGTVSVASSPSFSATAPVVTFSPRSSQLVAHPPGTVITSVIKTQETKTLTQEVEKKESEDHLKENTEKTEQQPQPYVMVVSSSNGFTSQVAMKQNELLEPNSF
ELF4, sequence (Q99607 whole entry): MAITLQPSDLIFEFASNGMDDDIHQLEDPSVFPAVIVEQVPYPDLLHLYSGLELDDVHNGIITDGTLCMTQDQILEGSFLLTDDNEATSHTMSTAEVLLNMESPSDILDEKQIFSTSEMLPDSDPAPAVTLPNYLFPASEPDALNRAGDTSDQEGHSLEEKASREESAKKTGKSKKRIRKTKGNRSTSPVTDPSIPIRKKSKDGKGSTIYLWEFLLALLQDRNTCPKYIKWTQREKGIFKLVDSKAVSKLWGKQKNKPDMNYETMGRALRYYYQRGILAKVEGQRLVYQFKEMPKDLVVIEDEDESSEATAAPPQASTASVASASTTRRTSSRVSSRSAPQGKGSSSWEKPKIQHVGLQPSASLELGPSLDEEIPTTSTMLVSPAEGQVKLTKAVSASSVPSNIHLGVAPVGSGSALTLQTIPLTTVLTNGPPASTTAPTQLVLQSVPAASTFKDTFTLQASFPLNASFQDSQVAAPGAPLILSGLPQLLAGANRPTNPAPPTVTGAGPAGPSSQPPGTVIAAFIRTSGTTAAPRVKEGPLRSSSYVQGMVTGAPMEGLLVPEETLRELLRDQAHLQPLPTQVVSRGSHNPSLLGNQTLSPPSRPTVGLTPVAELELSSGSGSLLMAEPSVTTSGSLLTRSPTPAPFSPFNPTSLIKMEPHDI
ETV1, sequence (P50549 whole entry): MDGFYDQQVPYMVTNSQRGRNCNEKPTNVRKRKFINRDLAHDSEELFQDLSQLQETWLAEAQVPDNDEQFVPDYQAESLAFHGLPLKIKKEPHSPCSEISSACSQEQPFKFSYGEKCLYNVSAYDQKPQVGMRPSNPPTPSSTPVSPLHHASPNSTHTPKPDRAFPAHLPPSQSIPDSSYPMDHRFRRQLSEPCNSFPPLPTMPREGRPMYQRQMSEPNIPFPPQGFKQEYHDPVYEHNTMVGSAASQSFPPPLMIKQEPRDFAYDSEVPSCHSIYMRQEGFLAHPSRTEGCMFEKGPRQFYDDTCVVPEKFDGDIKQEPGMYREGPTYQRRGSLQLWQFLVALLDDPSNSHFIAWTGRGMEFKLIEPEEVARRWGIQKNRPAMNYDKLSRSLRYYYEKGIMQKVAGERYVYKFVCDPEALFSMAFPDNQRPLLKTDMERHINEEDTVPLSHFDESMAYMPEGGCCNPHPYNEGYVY
SPIB, sequence (Q01892 whole entry): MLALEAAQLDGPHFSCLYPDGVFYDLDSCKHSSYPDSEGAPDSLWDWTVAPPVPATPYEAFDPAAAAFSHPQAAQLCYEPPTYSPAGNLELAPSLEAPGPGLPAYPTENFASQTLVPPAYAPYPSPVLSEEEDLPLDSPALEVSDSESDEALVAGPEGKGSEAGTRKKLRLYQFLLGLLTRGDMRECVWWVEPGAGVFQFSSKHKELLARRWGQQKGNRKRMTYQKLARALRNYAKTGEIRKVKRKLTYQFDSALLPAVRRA

TAAGCA: the binding signal with ELK1 is 1.02 fold enrichment (6-mer frequency, TF over GST control); with GABPA, 1.08 fold enrichment (6-mer frequency, TF over GST control); in the test with ERG, 1.01 fold enrichment (6-mer frequency, TF over GST control); in the test with ELF1, 1.07 fold enrichment (6-mer frequency, TF over GST control); with SPIC it was 1.08 fold enrichment (6-mer frequency, TF over GST control); with ELF4, 1.03 fold enrichment (6-mer frequency, TF over GST control). In addition, the binding signal is 1.09 fold enrichment (6-mer frequency, TF over GST control) with ELK4; 1.07 fold enrichment (6-mer frequency, TF over GST control) in the test with ETS2; 1.06 fold enrichment (6-mer frequency, TF over GST control) with SPDEF; 1.02 fold enrichment (6-mer frequency, TF over GST control) in the test with ETV7; 1 fold enrichment (6-mer frequency, TF over GST control) with ETV3.
Turning to GATCAA, the binding signal with GABPA is 1.16 fold enrichment (6-mer frequency, TF over GST control); in the test with ELF1, 1.04 fold enrichment (6-mer frequency, TF over GST control); with SPIB, 1.03 fold enrichment (6-mer frequency, TF over GST control); with ELK3, 1.09 fold enrichment (6-mer frequency, TF over GST control); with SPIC, 1.05 fold enrichment (6-mer frequency, TF over GST control); in the test with ETV1, 1.04 fold enrichment (6-mer frequency, TF over GST control). Moreover, the binding signal in the test with ERF is 1.02 fold enrichment (6-mer frequency, TF over GST control); with ETV3L it was 1.1 fold enrichment (6-mer frequency, TF over GST control); with ETS2, 1.04 fold enrichment (6-mer frequency, TF over GST control); in the test with SPDEF, 1.05 fold enrichment (6-mer frequency, TF over GST control); in the test with ETV3 it was 1.01 fold enrichment (6-mer frequency, TF over GST control); with ETV6, 1.07 fold enrichment (6-mer frequency, TF over GST control).
